# Test results: PubChem BioAssay AID485364 (National Center for Advancing Translational Sciences (NCATS), 2010)
# About 11,000 (3.1%) of roughly 360,000 compounds were called active. Where a call stands in place of a potency, no number is given. Inconclusive results (about 4%) are left out. Calls come from the whole dose curve; as a rule, active = well fitted inhibition curve with a large enough effect; inconclusive = small, poorly fitted or top-dose-only effect; inactive = no such curve, though single readings can be large or run the other way. The full list was thinned out, with actives kept by preference.
# Target: Schistosoma mansoni thioredoxin glutathione reductase (TGR) (UniProt Q962Y6)
# Test: qHTS Assay for the Inhibitors of Schistosoma Mansoni Peroxiredoxins; note: nearly all actives have a fitted effect of over 60% in size
# Conditions: purified TGR, DTNB reduction, TNB absorbance 405 nm; series mostly up to 114 µM
# How it was run: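 TGR 20 nM + NADPH 100 uM (dispensed conc.), cpd preinc 15 min RT; start with NADPH (500 uM addition) then DTNB (15 mM addition). Kinetic TNB absorbance, 405 nm filter. Four-parameter Hill fit across titration.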
# Potency is the fitted concentration of half-maximal effect.
row,Structure (SMILES),Potency
1,Cc1ccc(-c2cc(C(=O)N/N=C/C=C/c3ccco3)c3ccccc3n2)cc1C,39.8 µM (active)
2,COc1cc(C(=O)NCC(c2ccc(Cl)cc2)N2CCOCC2)cc(OC)c1OC (centres undefined),inactive
3,Cc1nnc(NC(=O)/C=C/c2ccco2)s1,22.4 µM (active)
4,C/C(=N\NC(=O)c1cc(-c2ccc(O)cc2)nc2ccccc12)c1cccnc1,inactive
5,C/C(=C\c1ccccc1)C1NC(=O)c2c(sc3c2CCCC3)N1 (centres undefined),inactive
6,CCOC(=O)c1ccc2c(c1)N(Cc1cccc(OC)c1)C(=O)c1ccccc1S2(=O)=O,inactive
7,CC1=C(C(=O)Nc2ccccc2Cl)C(c2cccs2)n2ncnc2N1 (centres undefined),inactive
8,Cc1c(Cl)cccc1NC(=O)C1CCCN(c2ncnc3onc(C)c23)C1 (centres undefined),inactive
9,O=C(CCNC(=O)c1ccc(Br)cc1)NCC(c1ccco1)N1CCCCC1 (centres undefined),inactive
10,NC(=O)c1c(Nc2nc3c(F)cccc3s2)sc2c1CCCC2,39.8 µM (active)
11,Oc1c(C(c2ccccc2Cl)N2CCOCC2)sc2nc(-c3ccco3)nn12 (centres undefined),inactive
12,CCOc1cc2[nH]c(=O)n(Cc3ccc(C(=O)NCCN(CC)CC)cc3)c(=O)c2cc1OCC,inactive
13,OC(COCc1ccco1)CN1CCN(c2ccccc2)CC1 (centres undefined),inactive
14,Cc1ccc(CNC(=O)CSc2c(C)cnc3c2c(=O)n(C)c(=O)n3C)cc1,inactive
15,Cc1ccc(NC(=O)CSc2nc3c([nH]c4ccccc43)c(=O)n2-c2ccccc2)c(C)c1,inactive
16,Cc1ccc(CNC(=O)CCc2c(C)nn(-c3ccc(N4CCCC4)nn3)c2C)cc1,inactive
17,O=[N+]([O-])c1cc(S(=O)(=O)CCCN2CCOCC2)ccc1F,7.08 µM (active)
18,Cc1ccc(-c2nc(CS(=O)CC(=O)N3CCN(c4ncccn4)CC3)c(C)o2)cc1 (centres undefined),7.08 µM (active)
19,CC(C)c1ccc(NS(=O)(=O)c2ccc3[nH]cc(C(=O)NC4CCCC4)c(=O)c3c2)cc1,inactive
20,CC(=O)Nc1ccc(NC(=O)CSc2nnc3c4cc(Br)ccc4n(C)c3n2)cc1,inactive
21,CN(Cc1ccccc1)c1ccc(-c2nc(-c3ccccc3)no2)cc1[N+](=O)[O-],inactive
22,O=C(c1ccco1)N1CCN(C(=S)Nc2cc(F)cc(F)c2)CC1,inactive
23,COc1ccc(-c2nc(CN3CCN(c4ncccn4)CC3)c(C)o2)cc1C,inactive
24,C=CCn1c(SCc2csc(C)n2)nc2scc(-c3ccc(C)o3)c2c1=O,7.94 µM (active)
25,COC(=O)c1ccc(NC(=O)CCc2c(C)nc3c(c(C)nn3-c3ccc(C)cc3)c2C)cc1,inactive

row,Structure (SMILES),Potency
1,Cc1ccc(CN2CCc3nc(N4CCN(C)CC4)ncc3C2)cc1,inactive
2,COC(=O)C1=C(C)N(C(C)c2ccccc2)C(=O)/C1=C\c1ccco1 (centres undefined),31.6 µM (active)
3,Cc1onc(-c2c(Cl)cccc2Cl)c1C(=O)c1c[nH]c(C(=O)NC2CC2)c1,inactive
4,Cc1ccc(-c2nnc(Nc3cccc(Br)c3)c3ccccc23)cc1S(=O)(=O)NCC1CCCO1 (centres undefined),inactive
5,CC(C)CCN1CCN(C/C=C/c2ccco2)CC1CCO (centres undefined),25.1 µM (active)
6,CCS(=O)(=O)c1ncc(N(Cc2ccc(F)cc2)Cc2ccco2)c(C(=O)Nc2cc(C)ccc2C)n1,inactive
7,COc1ccccc1CNCc1ccc(C(=O)O)s1,inactive
8,COc1ccc(NC(=O)CCCc2nnc3n(CCC(C)C)c(=O)c4sccc4n23)c(OC)c1,inactive
9,Cc1ccc(-n2nc(C)c(/C=N/NC(=O)c3cccs3)c2Cl)cc1,inactive
10,O=C(NCc1ccco1)c1nc2ncccn2n1,inactive
11,CCN1C(=O)[C@@H]2[C@@H](c3ccc(-c4ccccc4)cc3)N3CCCC[C@@]3(C(=O)OC)[C@@H]2C1=O,35.5 µM (active)
12,CCOC(=O)c1ccc(NC(=O)Cn2c(=O)cc(C)c3c(C)nn(-c4cccc(F)c4)c32)cc1,inactive
13,CSc1cccc(NC(=O)CN2C(=O)CCc3cc(S(=O)(=O)N4CCCCC4)ccc32)c1,inactive
14,CCNC(=S)Nc1cccc(Cl)c1C,inactive
15,CCC(C)NC(=O)Cn1c(=O)n(-c2ccc(Cl)cc2)c(=O)c2c3c(sc21)CCCC3 (centres undefined),inactive
16,COc1ccc(Cl)cc1NC(=O)CCC(=O)c1ccc(C)cc1,inactive
17,Cc1oc(-c2ccccc2F)nc1CN1CCC(C(=O)NCCc2ccc(Cl)cc2)CC1,inactive
18,COc1ccc(N2CCN(c3cc(C)nc4nncn34)CC2)cc1,inactive
19,Cc1cccc(Cc2c(C)nc3nc(SCc4ccccc4Cl)nn3c2C)c1,inactive
20,CC1=C/C(=N\OS(=O)(=O)c2ccccc2)C=CC1=O,2.24 µM (active)
21,COc1ccc(NC(=O)N2CCCn3nc(C)cc32)cc1OC,inactive
22,CN1CCN(C2(CNC(=O)COc3ccc(C(C)(C)C)cc3)CCCCC2)CC1,inactive
23,CCCCN(CC)C(=O)c1ccc2c(c1)OCO2,inactive
24,Cc1ccc(N2CCN(S(=O)(=O)c3ccc(F)cc3)CC2)c(C)c1,inactive
